Out of some 5,500 compounds screened, about 2,000 (36%) were called active. Not shown: some 18% with an inconclusive outcome. Cut-off read from the data, not from the text of the source: active = normalized growth mostly below about 0.91 (no sharp cut-off); inconclusive = no clear call, values can overlap the other calls; inactive = mostly above about 0.92. The list shows a part of the results.
Test: chemical genetic growth profiling, strain panel (AID 1159580);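 note: tested at 20 µM; growth read once vehicle control cultures reached saturation at 30 °C; 1 = growth at the plate median or of vehicle wells; lower values mean less growth of the strain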
Conditions: growth OD

Measured: normalized growth

C[C@@H]1[C@H]2[C@H](O[C@@H]3O[C@H](CO)[C@@H](O)[C@H](O)[C@H]3O)OC=C(C(=O)O)[C@H]2C[C@@H]1O
inactive: S. cerevisiae deletion strains, locus YAL013W, strain DEP1, active compounds read low 1.01 | S. cerevisiae deletion strains, locus YBR021W, strain FUR4, active compounds read low 1.05 | S. cerevisiae deletion strains, locus YBR229C, strain ROT2, active compounds read low 0.964 | S. cerevisiae deletion strains, locus YCL029C, strain bik1, active compounds read low 0.963 | S. cerevisiae deletion strains, locus YDL035C, strain GPR1, active compounds read low 1.02 | S. cerevisiae deletion strains, locus YDL074C, strain BRE1, active compounds read low 1.08 | S. cerevisiae deletion strains, locus YDL101C, strain DUN1, active compounds read low 0.98 | S. cerevisiae deletion strains, locus YDL134C, strain PPH21, active compounds read low 0.999 | S. cerevisiae deletion strains, locus YDL185W, strain tfp1, active compounds read low 0.962 | S. cerevisiae deletion strains, locus YDL192W, strain arf1, active compounds read low 1.03 | S. cerevisiae deletion strains, locus YDR101C, strain arx1, active compounds read low 1.01 | S. cerevisiae deletion strains, locus YDR162C, strain NBP2, active compounds read low 0.963 | S. cerevisiae deletion strains, locus YDR318W, strain mcm21, active compounds read low 0.986 | S. cerevisiae deletion strains, locus YDR388W, active compounds read low 0.996 | S. cerevisiae deletion strains, locus YDR502C, strain sam2, active compounds read low 1 | S. cerevisiae deletion strains, locus YEL061C, strain CIN8, active compounds read low 0.999 | S. cerevisiae deletion strains, locus YER110C, active compounds read low 0.974 | S. cerevisiae deletion strains, locus YER155C, strain BEM2, active compounds read low 1.02 | S. cerevisiae deletion strains, locus YER167W, strain BCK2, active compounds read low 1 | S. cerevisiae deletion strains, locus YGL078C, strain dbp3, active compounds read low 0.986 | S. cerevisiae deletion strains, locus YGL086W, strain mad1, active compounds read low 1.01 | S. cerevisiae deletion strains, locus YGL248W, strain PDE1, active compounds read low 0.987 | S. cerevisiae deletion strains, locus YGR078C, strain PAC10, active compounds read low 0.984 | S. cerevisiae deletion strains, locus YGR135W, strain pre9, active compounds read low 0.98 | S. cerevisiae deletion strains, locus YGR252W, strain gcn5, active compounds read low 0.995 | S. cerevisiae deletion strains, locus YHR030C, strain SLT2, active compounds read low 1.01 | S. cerevisiae deletion strains, locus YHR079C, strain IRE1 (second series), active compounds read low 0.985 | S. cerevisiae deletion strains, locus YHR094C, strain hxt1, active compounds read low 0.991 | S. cerevisiae deletion strains, locus YHR129C, strain ARP1, active compounds read low 1 | S. cerevisiae deletion strains, locus YHR200W, strain rpn10, active compounds read low 0.99 | S. cerevisiae deletion strains, locus YIL066C, strain RNR3, active compounds read low 1 | S. cerevisiae deletion strains, locus YIL073C, strain SPO22, active compounds read low 1.01 | S. cerevisiae deletion strains, locus YIL125W, strain kgd1, active compounds read low 0.978 | S. cerevisiae deletion strains, locus YIR030C, strain dcg1, active compounds read low 0.995 | S. cerevisiae deletion strains, locus YJL095W, strain BCK1, active compounds read low 0.996 | S. cerevisiae deletion strains, locus YJL134W, strain LCB3, active compounds read low 0.988 | S. cerevisiae deletion strains, locus YJL168C, strain set2, active compounds read low 1.01 | S. cerevisiae deletion strains, locus YJL187C, strain SWE1 (second series), active compounds read low 0.987 | S. cerevisiae deletion strains, locus YJR043C, strain POL32, active compounds read low 1.01 | S. cerevisiae deletion strains, locus YKL009W, strain mrt4, active compounds read low 1.03 | S. cerevisiae deletion strains, locus YKL068W, active compounds read low 0.977 | S. cerevisiae deletion strains, locus YKL085W, strain MDH1 (second series), active compounds read low 0.987 | S. cerevisiae deletion strains, locus YKL085W, strain MDH1, active compounds read low 0.987 | S. cerevisiae deletion strains, locus YKR001C, strain vps1, active compounds read low 0.983 | S. cerevisiae deletion strains, locus YLR039C, strain RIC1, active compounds read low 1.03 | S. cerevisiae deletion strains, locus YLR058C, strain SHM2, active compounds read low 0.977 | S. cerevisiae deletion strains, locus YLR102C, strain apc9, active compounds read low 0.987 | S. cerevisiae deletion strains, locus YLR262C, strain YPT6, active compounds read low 0.908 | S. cerevisiae deletion strains, locus YLR268W, strain sec22, active compounds read low 1.02 | S. cerevisiae deletion strains, locus YLR330W, strain CHS5, active compounds read low 1.01 | S. cerevisiae deletion strains, locus YLR342W, strain FKS1 (second series), active compounds read low 1.11 | S. cerevisiae deletion strains, locus YLR371W, strain rom2, active compounds read low 0.978 | S. cerevisiae deletion strains, locus YLR418C, strain cdc73, active compounds read low 0.984 | S. cerevisiae deletion strains, locus YML016C, strain PPZ1, active compounds read low 0.998 | S. cerevisiae deletion strains, locus YML032C, strain rad52, active compounds read low 0.995 | S. cerevisiae deletion strains, locus YML124C, strain tub3, active compounds read low 0.992 | S. cerevisiae deletion strains, locus YMR078C, strain ctf18, active compounds read low 0.976 | S. cerevisiae deletion strains, locus YMR223W, strain ubp8, active compounds read low 1.02 | S. cerevisiae deletion strains, locus YMR307W, strain GAS1, active compounds read low 1.16 | S. cerevisiae deletion strains, locus YNL067W, strain RPL9B, active compounds read low 0.992 | S. cerevisiae deletion strains, locus YNL128W, strain TEP1, active compounds read low 1 | S. cerevisiae deletion strains, locus YNL233W, strain BNI4, active compounds read low 1.01 | S. cerevisiae deletion strains, locus YNL250W, strain rad50, active compounds read low 0.992 | S. cerevisiae deletion strains, locus YNL271C, strain bni1, active compounds read low 0.994 | S. cerevisiae deletion strains, locus YNL298W, strain CLA4, active compounds read low 0.991 | S. cerevisiae deletion strains, locus YNL307C, strain MCK1, active compounds read low 0.986 | S. cerevisiae deletion strains, locus YNR052C, strain pop2, active compounds read low 0.96 | S. cerevisiae deletion strains, locus YOL012C, strain htz1 0.853 | S. cerevisiae deletion strains, locus YOL147C, strain pex11, active compounds read low 0.991 | S. cerevisiae deletion strains, locus YOR061W, strain CKA2, active compounds read low 0.962 | S. cerevisiae deletion strains, locus YOR069W, strain VPS5, active compounds read low 0.999 | S. cerevisiae deletion strains, locus YOR136W, strain idh2, active compounds read low 0.989 | S. cerevisiae deletion strains, locus YOR144C, strain elg1, active compounds read low 0.981 | S. cerevisiae deletion strains, locus YOR184W, strain ser1, active compounds read low 1.02 | S. cerevisiae deletion strains, locus YOR316C, strain cot1, active compounds read low 0.981 | S. cerevisiae deletion strains, locus YPR119W, strain clb2, active compounds read low 0.999 | S. cerevisiae deletion strains, locus YPR141C, strain kar3, active compounds read low 0.97 | S. cerevisiae deletion strains, locus YPR163C, strain tif3, active compounds read low 0.989 | S. cerevisiae deletion strains, locus YPR167C, strain met16, active compounds read low 0.973 | S. cerevisiae deletion strains, strain wtn01, active compounds read low 1.01 | S. cerevisiae strains, strain wild type, active compounds read low 1

Source: PubChem BioAssay AID1159580 (chemical genetic matrix, 2015)
